This assay relates to MDA-MB-468 breast. The assay can be described thus: NCI-60 one-dose screen, 48 h (100 = growth as untreated, 0 = no growth, -100 = all killed). Particulars: 10 µM unless noted.

Where “and” joins values, the source holds several entries; their conditions need not be identical. Equal entries are not always repeated. This is part of a sample that, as a whole, favours compounds with a hit. Of some 83,000 tested, about 20% had one in any assay.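 Each cell line was grown in a 96-well plate and treated with one concentration of compound for 48 hours. Values below 10 were considered active.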 Calls of active or inactive are those of the source.

On to `COc1cc(C=C2C(=O)N(C)C(=O)N(C)C2=O)cc(CN2CCCCC2)c1O`, for which the growth was 104% (inactive). For `COCCOC(=O)NC(=O)Nc1ccc(C(=O)c2ccc(Cl)cc2)cc1`, the growth is -8.24% (active). Then `C=CCOc1ccc(/C(Cl)=N/N=C(\Cl)c2cc(OC)c(OC)c(OC)c2)cc1`, with 23.3% (inactive); and `C#CCOc1ccc2ncnc(Nc3cccc(CNC(=O)CCl)c3)c2c1`, with -3.41% [8.25 µM] (active). Take `O=C(/C=C/c1ccccc1)Oc1ccc(/C=C/c2cc(OC(=O)/C=C/c3ccccc3)cc(OC(=O)/C=C/c3ccccc3)c2)cc1`: the growth was 99.4% (inactive). The same measure for `O=c1[nH]nc(-c2ccccc2)c2sc(NC(=S)Nc3ccc(Cl)cc3)nc12`: 95.6% (inactive); for `CC/C(Cc1ccccc1)=C(\c1ccc(OCCCN(C)C)cc1)c1ccc(OC(=O)NCc2ccccc2)cc1`: 56.8% (inactive). Then `O=C(CCl)Nc1cc(O)c2c(c1)C(=O)c1cccc(O)c1C2=O`, with -55.1% (active).

For `CCOC(=O)c1cnc(SCC)nc1SC#N`, the growth is 124% (inactive). On to `COc1ccc(-c2cc(/C=C3\C(=O)Nc4ccc(Cl)cc43)[nH]n2)cc1OC`, for which the growth is 108% (inactive). `Cc1cc(N(CCCNc2ccnc3cc(Cl)ccc23)Cc2cccs2)nc(Cl)n1`: the growth was 1.63% (active). The same measure for `COC(=O)c1nc(N)nc(C(=O)OC)c1C(=O)c1ccc(OC)cc1`: 98.1% (inactive) and 47.2% (inactive); for `O=C1OCC2=C1C(c1cccc(F)c1)c1cc3c(cc1N2CCO)CCC3` (stereo not given): -5.09% (active). The same measure for `COc1ccc(/C=N/NC(=O)COCC(=O)N/N=C/c2ccc(OC)cc2)cc1`: 100% (inactive). Then `CC(C(=O)O)N1C(N)=NNC1c1ccccc1O` (stereo not given), with 104% (inactive); and `OB(O)c1cccc(-c2nc3ccc4[nH]ncc4c3c3c2CCCC3)c1F`, with 55.3% (inactive); and `O=C(COc1cc(O)c2c(=O)cc(-c3ccccc3)oc2c1)Nc1ccccc1C(F)(F)F`, with 67.6% (inactive). In the case of `COc1cc(C(=O)/C=C/c2c(-c3cccs3)nc3sccn23)cc(OC)c1OC`, the growth is -49.5% (active). The same measure for `[Cl][Ru].c1ccc(-c2cc(-c3ccccn3)nc(-c3ccccn3)c2)cc1.c1ccc(-c2ccnc3c2ccc2c(-c4ccccc4)ccnc23)cc1`: -66.3% (active).

Turning to `O=C(Nc1cccc(-c2nc3ccccc3[nH]2)c1)c1cccc(NC(=O)c2ccco2)c1`, the growth was 70.8% (inactive). Then `CCOc1ccccc1/C=N\N=C(N/N=C/c1ccccc1OCC)N/N=C/c1ccccc1OCC`, with -30.4% (active); and `O=C(Nc1ncc(Cc2ccccc2Cl)s1)c1ccc2c(c1)OCCO2`, with 18.5% (inactive). The same measure for `CC(C)C1=NOC(=O)C1=Cc1cn(-c2ccccc2)nc1-c1cccc([N+](=O)[O-])c1`: 86.6% (inactive); for `CCN(CC)CCNc1ccc(C)c2sc3cc(C)ccc3c(=O)c12`: 66.5% (inactive).

For `O=[N+]([O-])c1ccc(-c2noc(-c3cccs3)n2)cc1`, the growth is 56.6% (inactive). Then `Clc1cccc(Cl)c1Nc1ccc2nnc(-c3ccncc3)n2n1`, with 104% (inactive); and `CCOC(CNCc1cc(C)c2[nH]c3ccccc3c2c1C)OCC`, with 67.6% (inactive).

On to `C[C@@H]1C(=O)N(C[C@H](Cc2ccccc2)N(Cc2ccccc2)Cc2ccccc2)[C@]1(Cc1ccccc1)C(=O)OC(C)(C)C`, for which the growth was 10.7% (inactive). The same measure for `COc1ccc2nc3cc(Cl)ccc3c(Nc3cc(CN4CCCC4)c(O)c(CN4CCCC4)c3)c2n1`: -53.3% (active); for `COc1ccc(/C=N/OCC(O)CNCc2ccccc2)cc1OC1CCCC1` (stereo not given): 99.2% (inactive); for `COc1cc(Nc2ncccc2NC(=O)c2cn(Cc3cccc(Oc4ccccc4)c3)nn2)cc(OC)c1`: 65.9% (inactive).

Turning to `Nc1cc2c(cc1N)-c1cc(N)c(N)cc1C2`, the growth is 105% (inactive). As for `Cc1ccccc1SSc1ccccc1C`, the growth was 68.4% (inactive). The same measure for `COc1cc(-c2nc(N)n(CC(=O)Nc3ccc(/C(C)=N\O)cc3)n2)cc(OC)c1OC`: 104% (inactive); for `Cc1ccc(-c2cc3nc(C(Cl)Cl)nc(-c4cccs4)n3n2)cc1`: 39.5% (inactive).

For `O=C1C=CC2=C3c4cc(O)c(O)cc4CC3(O)COC2=C1O` (stereo not given), the growth is 102% (inactive).

Turning to `CN(C)C(=O)OCc1ccc2c(Cl)cc(Cl)c(O)c2n1`, the growth was 27% (inactive).

Consider `CCN(CC)CCCC(C)N/C(c1cccc(OC)c1)=c1\c(=O)[nH]n(-c2c3ccccc3nc3ccccc23)c(=O)\c1=C(/NC(C)CCCN(CC)CC)c1cccc(OC)c1` (stereo not given), for which the growth was -56.2% (active). The same measure for `O=C(Nc1cccc(Cl)c1)Nc1cc(C(F)(F)F)ccc1Cl`: 1.29% (active); for `COc1cc(N)c2ncccc2c1Cl`: 103% (inactive).

Regarding `O=c1c2ccccc2n(CC(O)CN2CCCC2)c2c(Br)cccc12` (stereo not given), the growth was 97.1% (inactive). In the case of `CC(=O)c1cccc(OC(=O)c2ccccc2)c1`, the growth was 104% (inactive).

Regarding `NS(=O)(=O)c1ccc(-n2cc(-c3cccc(NC(=O)c4ccc(N5CCOCC5)c(C(F)(F)F)c4)c3)nn2)cc1`, the growth was 36.7% (inactive). The same measure for `O=C(/C=C/c1ccc(F)cc1)c1ccc(Nc2nc(NCCO)nc(Nc3ccc(Cl)cc3)n2)cc1`: 57.8% (inactive); for `C[C@@H]1CC2C3C[C@H](F)C4=CC(=O)C=C[C@]4(C)[C@@]3(F)[C@@H](O)C[C@]2(C)[C@@]1(O)C(=O)CO` (stereo not given in full): 102% (inactive). Then `CC(=O)Nc1nonc1-c1nc2ccccc2n1Cc1ccc(C(C)(C)C)cc1`, with 86.8% (inactive). Then `O=c1c2cccc(F)c2sc2c(NCCCNCCO)nc3ccccc3c12`, with -18.3% (active). For `CC(C)(C)OC(=O)N1C=C/C(=C\Cn2cc(-c3ccccc3)nn2)CC1`, the growth is 26.4% (inactive). `Cc1nc(N)sc1C(=O)NCCO`: the growth was 96.8% (inactive). The same measure for `CC(C)C1=NOC(=O)C1=Cc1cn(-c2ccccc2)nc1-c1ccccc1`: 97.2% (inactive); for `COc1cccc(C2(C)Nc3ccccc3-c3nc4ccccc4n32)c1` (stereo not given): 109% (inactive). Then `COc1cc(OC)c2sc(-c3ccc(-n4cncc4-c4ccc(N)cc4)cc3)nc2c1`, with 67.3% (inactive). The same measure for `c1ccc(CN2COc3c(ccc4c3OCN(Cc3ccccc3)C4)C2)cc1`: 0.865% (active); for `O=C1c2ccccc2C(=O)c2c1oc1c2c(=O)[nH]c2ccc(Cl)cc21`: -32.4% (active); for `COc1cc(C2CC(c3ccccc3)=NN2C=O)ccc1Oc1nc2c(c(=O)n(C)c(=O)n2C)n1C` (stereo not given): 63.9% (inactive). For the compound `COc1ccc(/C=C(\C#N)c2cc3ccccc3n2C)cc1`, the growth is 27.6% (inactive). The same measure for `CSc1nc2sc3c(c2c(=O)n1-c1ccc(C(C)C)cc1)CCC(=O)C3`: -16.5% (active). Then `O=[N+]([O-])c1ccc(O)c2ncccc12`, with 30.6% (inactive) and 1.77% (active); and `Cc1ccc(NS(=O)(=O)c2ccccc2)c(NS(=O)(=O)c2ccccc2)c1`, with 104% (inactive).

Consider `COc1cc(/C=C\c2cc(/C=C\c3ccc(O)c(OC)c3)n(C(=O)CNc3ccccc3OC)n2)ccc1O`, for which the growth is 95.8% (inactive). For `Cc1cn(-c2cc(NC(=O)c3cncc(C#Cc4cnc(N)c5ncccc45)c3)cc(C(F)(F)F)c2)cn1`, the growth is 67.3% (inactive).

With `Nc1ccc(N=Nc2ccc(S(=O)(=O)O)cc2)c2ccccc12`, the growth was 97.2% (inactive). The same measure for `CCCC(CCC)NCC(O)c1cc(-c2ccc(C(F)(F)F)cc2)nc(C(F)(F)F)c1` (stereo not given): -91.6% (active); for `Clc1ccc(C2CC(c3cccc(Nc4ccncc4)c3)=NN2c2ccc(Cl)cc2)cc1` (stereo not given): -35.3% (active); for `CCN(CC)S(=O)(=O)c1cccc(-c2ccc3c(NC(=O)C4CC4)n[nH]c3c2)c1`: 6.55% [6.25 µM] (active). Turning to `O=C(Nc1ccc(Br)cc1F)c1cc(Cl)ccc1O`, the growth is -14.5% (active).

As to `Oc1ccc2ccccc2c1/C=N\Nc1ccccn1`, the growth was -19.3% (active). Then `COc1cc2cc(Oc3ccc(NC(=O)Nc4cccc(C(F)(F)F)c4)cc3)c(C)nc2cc1OC`, with -32.5% (active); and `O=C(CSc1nc2ccc([N+](=O)[O-])cc2[nH]1)Nc1cccc(C(F)(F)F)c1`, with -8.14% (active); and `CCCCCCCCn1ccc2cc(NC(=O)CN=[N+]=[N-])ccc21`, with 105% (inactive). As for `O=C(NC1CCN(Cc2ccccc2)CC1)c1cc2nc(-c3ccc(Cl)s3)cc(C(F)(F)F)n2n1`, the growth is -66.2% (active).

Consider `CC1(C)C=Cc2cc(/C(N)=N/C(N)=N/c3nc4ccccc4s3)ccc2O1`, for which the growth is 74.1% (inactive). The same measure for `O=C(O)CCC(=O)OC[C@@H](NC(=O)C(Cl)Cl)[C@H](O)c1ccc([N+](=O)[O-])cc1`: 95.5% (inactive).

Consider `Cc1cc(C)n(-c2nc(-c3cccs3)c(C#N)c(=O)[nH]2)n1`, for which the growth was 112% (inactive). Then `Cn1cc(-c2csc(-c3c[nH]c4ccc(F)cc34)n2)c2cnccc21`, with -49.6% (active).

Regarding `Cc1cccc(OCC(O)CN2CCN(c3ccc(Cl)cc3)CC2)c1` (stereo not given), the growth was 112% (inactive).

Regarding `CSc1nc(N)n2nccc2n1`, the growth was 114% (inactive). Then `COc1cc(/C=C/C(=O)c2c(C)nc3ccccc3c2/C=C/c2ccccc2)cc(OC)c1OC`, with 7.7% (active); and `COC(=O)c1c(C)nc(C)c2c1C(=O)C=C(NCc1ccccc1)C2=O`, with 53.9% (inactive); and `CCN(CC)CCCC(C)Nc1cc(-c2ccc(C(F)(F)F)cc2)c(C#N)c2nc3ccccc3n12` (stereo not given), with -23.6% (active). The same measure for `NC(CCc1nc2ccccc2c(=O)[nH]1)C(=O)O` (stereo not given): 105% (inactive); for `O=C(Nc1ccc(OCc2nnc(-c3ccc(Cl)cc3)o2)c(F)c1)Nc1ccc(Cl)c(C(F)(F)F)c1`: -24.8% (active); for `O=C(Nc1ccc(N2CCCCC2)c(Cl)c1)c1ccc(Br)o1`: 89.7% (inactive). Then `O=C1CSC2=NCCN12`, with 105% (inactive) and 100% (inactive); and `CCN(CC)CC(=O)Nc1cccc(C(=O)OC(C)C)c1`, with 115% (inactive).

The values are drawn from PubChem BioAssay (NCI).
